# High-throughput results deposited in PubChem by several laboratories.
# PTPN22 inh 2 – LYP (human) phosphatase inhibition. 96,000 tested, 0.21% active. AID 640. recombinant LYP catalytic domain, DiFMUP fluorescence. Q9Y2R2. inhibition, % at 2 µM;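 active = inhibition at 2 µM at or above a set limit, the screen mean plus 3 SD, cut at about 24% in these data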;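 also: 0% = DMSO with enzyme and 100% = enzyme fully blocked by orthovanadate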
# PLK1 kinase inh – blocks human PLK1 kinase activity; AID 619; recombinant PLK1 kinase, TR-FRET peptide phosphorylation; 97,000 tested, 0.53% active; P53350; inhibition, % at 10 µM;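 active = inhibition of 50% or more in the single-concentration screen; inactive = inhibition below 50%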;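 also: 0% = DMSO max control and 100% = H-89 dihydrochloride min control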
# PTK2B oligo ant – antagonists of human Pyk2 oligomerization | AID 1347419 | 99,000 tested, 0.83% active | Q293 cells, Pyk2 FERM NanoBiT luminescence; active compounds read low | Q14289 | z-score (the deposit names both 25 µM and 10 µM);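 active = Z-score of -3 or lower, scaled per plate to the spread of control and sample wells; inactive = z-score above -3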;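 also: negative z-score means lost luminescence so less FERM oligomerization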
# PLK1 PBD inh – inhibitors of human Plk1 polo box domain binding; AID 693; Plk1 PBD phosphopeptide binding, fluorescence polarization; inhibition, %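 (tested at about 20 µM)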; 97,000 tested, 0.13% active; P53350; in the data active = inhibition above about 34%, passing the limit was not always enough
# LYP act – increases human PTPN22 phosphatase activity; Q9Y2R2; recombinant LYP, DiFMUP fluorescence; 0 = plate median, 100 = signal doubled; AID 697; activation, % at 2 µM; 96,000 tested, 0.11% active;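 active = activation at 2 µM above a set limit, the mean plus 5 SD, cut at about 37% in these data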
# An asterisk follows results filed as active; nt = no result given. Rows were chosen to be rich in hits. Some 1.7% of all compounds tested hit in one or more screens of this group.
SMILES,PTPN22 inh 2,PLK1 kinase inh,PTK2B oligo ant,PLK1 PBD inh,LYP act
Nc1ccc(-c2ccc(N)cc2C(F)(F)F)c(C(F)(F)F)c1,-9,-7,-3.1*,2,7
CCn1c(SCC(=O)O)nc2sc3c(c2c1=O)CCC3,6,-1,0.06,11,-5
COc1ccccc1-n1c(C)nc2cc(C(=O)O)ccc21,-1,-5,0.04,8,1
CCOc1ccc(-c2nc(CSCC(=O)N3CCN(c4cccc(OC)c4)CC3)c(C)o2)cc1,nt,64*,nt,-5,nt
N#CCSc1nccc(-c2cc(Cl)sc2Cl)n1,3,5,-0.47,22,-4
COc1ccc(C(c2nnnn2C2CCCC2)N2CCC(C)CC2)c(OC)c1 (stereo not given),-13,-6,-2.7,8,9
CC1CCN(C(=O)Cn2c(SCC(=O)Nc3nccs3)nc3ccccc32)CC1,-8,61*,0.17,25,8
O=C(NC1=NCCS1)c1nc(-c2ccccc2)n(-c2ccccc2)n1,2,13,-0.43,-20,2
CC(C)Oc1ccc(Cn2c(=O)sc3ccccc32)cc1,2,-5,-3.3*,-5,-1
CCOC(=O)/C(=C\c1cccnc1)C(=O)c1cc(C(C)=O)c(Nc2ccccc2)s1,2,12,-2.1,1,-1
CCOC(=O)c1sc(NC(=O)CSc2nc3c(cc2C#N)CCCCCC3)c(C#N)c1C,23,-11,-3.4*,11,-24
Cc1cc(C)n(-c2nnc(C)c(=O)[nH]2)n1,-6,-19,1.1,18,5
O=C1C(=O)c2c(C(=O)c3ccccc3)coc2-c2ccccc21,14,-12,-3.6*,3,-14
COC(=O)c1sccc1OC(C)C(C)=O (stereo not given),3,-10,0.39,28,1
Cc1cc(S(=O)(=O)N2CCN(c3ncccn3)CC2)ccc1-n1cnnn1,nt,nt,1.2,nt,nt
O=C(NCc1ccccc1)C1CCN(C(=O)NCc2ccccc2)CC1,nt,nt,0,nt,nt
Cc1ccc(C(=O)NCCn2cc(SCC(=O)Nc3nnc(C)s3)c3ccccc32)cc1,nt,62*,nt,7,nt
CCOc1ccc(C)cc1S(=O)(=O)Nc1ccc(Cl)cn1,6,0,0.17,-12,-5
COc1ccc(/C=C2\C(=O)N(c3c(Cl)cc(Cl)cc3Cl)N=C2NC(=O)c2cccc([N+](=O)[O-])c2)cc1,nt,nt,-3.7*,nt,nt
Cc1cc(C)nc(NN2C(=O)/C(=C/c3ccc(O)cc3)SC2=S)n1,13,1,-3.5*,-72,-11
CC(C)CNc1nnnc2c1sc1nc(N3CCOCC3)c3c(c12)CC(C)(C)SC3,25*,-11,-2.7,26,-21
CCN1C(=O)C2(C(C#N)=C(N)Oc3n[nH]c(-c4ccc(Cl)cc4)c32)c2ccccc21 (stereo not given),-1,-6,-3*,17,4
COc1ccc(-c2nc(C#N)c(NC(C)c3ccccc3)o2)cc1OC (stereo not given),3,-4,-2.5,16,-3
CCOC(=O)c1ccc(NC2=CC(=O)C(=O)c3ccccc32)cc1,0,-9,-4.3*,23,3
COc1cccc(CNC(=O)C2CCN(S(=O)(=O)N3CCCC3)CC2)c1,nt,nt,0.86,nt,nt
SMILES,PTPN22 inh 2,PLK1 kinase inh,PTK2B oligo ant,PLK1 PBD inh,LYP act
O=c1c(/C=N/Nc2ccccc2)c(Sc2nnnn2-c2ccccc2)nc2ccccn12,24*,-27,-1.1,-124,-23
O=C(Nc1ccc2oc(-c3ccc4ccccc4c3)nc2c1)c1ccc2c(c1)OCCO2,31*,-9,-0.04,-11,-29
CCCNc1cc(C)c(C#N)c2nc3ccccc3n12,-4,-8,-0.22,8,3
Cc1ccc(-c2nc(CSCC(=O)N3CCN(c4ccccn4)CC3)c(C)o2)cc1,4,-14,nt,-23,-6
COc1cccc(-n2c(Cc3cc(=O)[nH]c(=O)[nH]3)nnc2SC(C)C)c1,nt,62*,nt,-2,nt
N#Cc1cccc(C(c2nnnn2C2CCCC2)N2CCC(Cc3ccccc3)CC2)c1 (stereo not given),-36,-21,-4.4*,6,31
CC(=O)Oc1ccc2cc(-c3nc4ccccc4n3C)c(=O)oc2c1,-5,-15,0.27,-15,3
Cc1cc(C)c2c(CN3CCN(CCO)CC3)cc(=O)oc2c1,-3,1,-0.23,-15,2
O=c1sc2ccccc2n1COc1ccc(Cl)cc1,3,0,-1.5,3,0
FC(F)(F)c1cc(-c2ccco2)nc(NCc2cccnc2)n1,-6,-7,0.06,-10,4
COc1ccc(C2(CNC(=O)c3ccc(OC)c([N+](=O)[O-])c3)CCOCC2)cc1OC,11,-3,-0.08,-25,-7
CC(C)Sc1nc(N2CCOCC2)c2c(c1C#N)CC(C)(C)SC2,nt,nt,-1.2,nt,nt
CC1CCN(C(=O)/C(=C/c2ccccc2Cl)c2ccccc2)CC1,1,-7,-3.9*,17,5
Cc1ccc2oc(=O)c(/C=C(\O)CC(C)C)nc2c1,nt,nt,-0.1,nt,nt
CCCn1c(-c2cccnc2Cl)nc2cc(Cl)c(Cl)cc21,-3,-7,-3.7*,1,1
CCOC(=O)C1CCCN(c2c(Nc3cccc(C)c3)c(=O)c2=O)C1 (stereo not given),nt,61*,nt,-5,nt
CN(C)c1nc2n(c(=S)n1)CCS2,-5,-9,-0.06,11,-1
O=c1oc2ccccc2n1CCn1c2ccccc2c2nc3ccccc3nc21,14,-8,-3.1*,7,-12
CCc1cc2c(=O)c(-c3ccc4c(c3)OCCO4)coc2cc1OC(=O)c1ccco1,6,-13,-3.5*,12,-4
N#Cc1c(NC(=O)Cn2c(=O)oc3ccccc32)oc(-c2ccccc2)c1-c1ccccc1,1,-13,-3.8*,-14,-6
Cc1oc(-c2ccc(Cl)cc2)nc1CN1CCC(C(=O)N2CCN(Cc3ccccc3)CC2)CC1,nt,59*,nt,-11,nt
O=C(Nc1cccc(-c2nnc(-c3ccccc3)o2)c1)c1ccc(Br)o1,-6,-1,-3.1*,6,4
CCC(CC)c1nnc(NC(=O)c2c(C)nn(Cc3ccccc3Cl)c2C)s1,3,-11,1.4,-9,-3
CCOC(=O)C1CCCN(C(=O)CNS(=O)(=O)c2ccc(Br)s2)C1 (stereo not given),4,-2,0.24,-26,-8
CN1C(=O)CCC1(O)c1ccccc1 (stereo not given),8,-6,0.37,-7,-2
O=C(CSc1nnc2scc(-c3ccccc3)n12)Nc1nsc(-c2ccc(Cl)cc2)n1,26*,-10,-1.2,-4,-24
Cc1cc(C)nc(N(C#N)CCOc2ccc(Cl)cc2)n1,-4,-11,-4.2*,-2,4
